# Hits are enriched below; roughly 10% of the tested compounds scored in any of these assays.
# SW480 rerep: A quantitative high throughput screen for small molecules that induce DNA re-replication in SW480 colon adenocarcinoma cells | SW480 DNA re-replication, Hoechst DNA content imaging, 48 h | Potency, µM (highest dose often 46.1 µM), for the others: at the top dose re-replication activation, hits mostly activators | actives 1.8% (n = 340,000) | AID 624297, 2012; further: % of control where 0% means no effect; nearly all actives have a fitted effect of over 55% in size
#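 First, 250 cells per well were seeded. Next, compound or vehicle (23 nL) was pinned in, plates sat 48 hr at 37 C. Finally Hoechst was added for 40 min before fluorescence scanning.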
# RORgamma inh: qHTS for inhibitors of ROR gamma transcriptional activity. actives 5.4% (n = 310,000). Nuclear receptor ROR-gamma (Mus musculus), P51450. AID 2551, 2010. Drosophila S2 Gal4-RORgamma UAS-luciferase reporter, 20 h. Potency, µM (series often up to 53.6 µM), for the others: at the top dose activity change, negative = inhibition, hits mostly inhibitors; further: on the % scale 0 is the no-effect control and ±100 the full control effect; nearly all actives have a fitted effect of over 60% in size
# Target sequence (P51450 whole entry, looked up, the tested form may be a part): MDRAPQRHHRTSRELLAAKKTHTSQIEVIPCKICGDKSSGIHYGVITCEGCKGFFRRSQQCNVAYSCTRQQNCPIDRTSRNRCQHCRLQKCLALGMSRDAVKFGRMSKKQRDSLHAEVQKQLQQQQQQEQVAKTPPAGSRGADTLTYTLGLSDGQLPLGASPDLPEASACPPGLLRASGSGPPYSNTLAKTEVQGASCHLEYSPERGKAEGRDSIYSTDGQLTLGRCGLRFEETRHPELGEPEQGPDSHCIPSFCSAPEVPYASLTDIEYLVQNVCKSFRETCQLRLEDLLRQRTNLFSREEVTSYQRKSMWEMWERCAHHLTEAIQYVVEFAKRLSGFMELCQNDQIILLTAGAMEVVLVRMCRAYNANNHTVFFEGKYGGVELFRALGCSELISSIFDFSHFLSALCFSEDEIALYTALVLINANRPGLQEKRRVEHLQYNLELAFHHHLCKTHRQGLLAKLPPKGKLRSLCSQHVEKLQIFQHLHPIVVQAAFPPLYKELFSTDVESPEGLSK
#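 Luminescence from a UAS-regulated Photinus luciferase reporter in stably transfected Drosophila Schneider cells is measured; decreased signal marks ROR gamma inhibition. Fusion expression is induced by 700 uM copper sulfate for 20 hr.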
# ELG1 repair inh: qHTS screen for small molecules that inhibit ELG1-dependent DNA repair in human embryonic kidney (HEK293T) cells expressing luciferase-tagged ELG1; HEK293T ELG1-luciferase reporter, luminescence, 16 h; DNA damage induced by 5-fluorouridine; Potency, µM (highest dose often 46.1 µM), for inactives: at the top dose activity change, negative = inhibition, actives largely listed as inhibitors; actives 2.3% (n = 330,000); AID 504467, 2011; further: on the % scale 0 is the no-effect control and ±100 the full control effect; nearly all actives have a fitted effect of over 55% in size
#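 5-Fluorouridine DNA damage + compound/DMSO, 2,000 cells/well, 16 h, 37 °C/5% CO2. ONE-Glo, 30 min RT, luminescence. Readout = decrease in reporter signal.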
# Gal4-VP16 FLuc: VP16 counterscreen qHTS for inhibitors of ROR gamma transcriptional activity; Potency, µM (titrated, usually from 53.6 µM), for the others: top-dose activity, negative = inhibition, most hits filed as inhibitors; Drosophila S2 Gal4-VP16 UAS-luciferase, luminescence, 20 h; actives 3.5% (n = 310,000);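 further: Gal4-VP16 expression switched on by copper sulfate through the metallothionein promoter; on the % scale 0 is the no-effect control and ±100 the full control effect; nearly all actives have a fitted effect of over 50% in size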
# MCF10A rerep: A quantitative high throughput screen for small molecules that induce DNA re-replication in MCF 10a normal breast cells | actives 2.9% (n = 350,000) | MCF 10A DNA re-replication, Hoechst nuclear intensity, 48 h | Potency, µM (series often up to 46.1 µM), for the others: at the highest dose activity, positive = re-replication, most hits filed as activators; further: % of control where 0% means no effect; nearly all actives have a fitted effect of over 50% in size
# * = called active by the depositor; ? = inconclusive; . = no result shown; [ ] = another dose, or the depositor's remark. The call rests on the fitted dose curve; in most records, active means well fitted curve in the direction sought with a large enough effect; inconclusive means small, poorly fitted or top-dose-only effect, or another doubt; inactive means no such curve, though single readings can be large; an effect the other way counts as inactive or inconclusive. Potency means the concentration at half of the fitted maximal effect.
SMILES,SW480 rerep,RORgamma inh,ELG1 repair inh,Gal4-VP16 FLuc,MCF10A rerep
CC(=O)N(C)c1ccc(NC(=O)/C=C/c2ccccc2Cl)cc1,8%,1.1µM*,?,18µM*,9%
COc1cccc(/C=N/Nc2cc(-n3nc(C)cc3-c3ccccc3)ncn2)c1O,?,?,5.2µM*,1µM*,3.7µM*
CCOC(=O)[C@H]1[C@H]2COc3cc(OC)ccc3[C@@H]2N2C(=O)CN(CCc3c[nH]c4ccccc34)C(=O)[C@@]12C,8%,.,-26%,.,40%
COc1cc(OC)c(/C=N/n2c(C)nnc2C)c(OC)c1,-120%,-39%,-4%,-12%,26µM*
NC(=S)NNC(=O)c1ccccc1,?,2.8µM*,19%,22µM*,0%
O=C(NCCN1CCOCC1)c1ccc2c(c1)N(Cc1ccccc1F)C(=O)CS2,0%,-3%,-5%,-7%,5%
COCCn1c(C)cc(/C=C2/NC(=O)N(c3ccc(Cl)cc3)C2=O)c1C,?,?,18%,-9%,-8%
Cc1ccsc1-c1nc(-c2ccccc2)c(-c2ccccc2)[nH]1,?,4µM*,4%,?,6%
O=C(CSc1nnc(NC(=O)C2CCC2)s1)Nc1ccccc1F,-16%,-31%,8%,-9%,-5%
COc1ccc(CNc2ccc3c(c2)ncn3C)cc1OC,10µM*,5%,-2%,3%,24%
O=C(Nc1nnc(COc2ccc(Cl)cc2)s1)c1ccc([N+](=O)[O-])cc1,1%,6%,-13%,-7%,8%
CC(N=Cc1cccc(O)c1O)c1ccccc1 (configuration not stated),8.2µM*,-34%,-9%,-9%,?
Cc1nc(COC(=O)c2ccc(CO)cc2)cs1,2%,-12%,3%,-9%,2%
CN1CCN(CCCNC(=O)c2ccc(/C=C3\Sc4ccccc4N(Cc4ccccc4F)C3=O)cc2)CC1,21µM*,?,-9%,0%[10 µM],16µM*
COc1cccc(Cn2c(=O)c(-c3cn(C)c4ccccc34)nc3cnc(N4CCNCC4)nc32)c1,.,20µM*,.,?,.
CN(C)c1nc(=NCc2ccco2)ss1,-1%,?,?,?,21µM*
COc1cc2c(cc1OC)C(=O)N(C)CC2,-64%,8%,-3%,5%,3%
O=C(Oc1c(CN2CCOCC2)cc(Cl)c2cccnc12)c1ccccc1Cl,17%,0.71µM*,12µM*,3.5µM*,?
COCCCn1c(=N)c(C(=O)NCC2CCCO2)cc2c(=O)n3ccccc3nc21 (configuration not stated),6.5µM*,-29%,-1%,-8%,12µM*
Cn1nnnc1SCCNCc1ccccc1OCc1ccc(F)cc1,-6%,?,-12%,-5%,0%
CC(C)(C)NC(=S)NC(=O)C12CCC3CC(CC(C3)C1)C2,6%,0.71µM*,-20%,0%,21%
CC1=C(C(=O)Nc2ccc(Cl)cc2C(=O)N2CCC(C(N)=O)CC2)SCCO1,23%,-3%,3%,4%,0%
COc1ccc(OC)c(NC(=S)NCc2ccc(S(N)(=O)=O)cc2)c1,-1%,14%,2%,22%,-7%
COc1ccc(NC(=O)N(Cc2cccs2)Cc2cc3cc4c(cc3[nH]c2=O)OCO4)cc1,-2%,45%,21µM*,7%,3%
O=C1C(Cl)=C(NCCc2ccccc2)C(=O)c2ccccc21,5.2µM*,.,.,.,?
SMILES,SW480 rerep,RORgamma inh,ELG1 repair inh,Gal4-VP16 FLuc,MCF10A rerep
O=C(N/N=C\C=C\c1ccc2c(c1)OCO2)C1COc2cc3ccccc3cc2O1 (configuration not stated),0%,7.1µM*,-1%,?,-1%
O=C(NCC(c1ccc(F)cc1)N1CCOCC1)c1ccc(OCc2ccccc2)cc1 (configuration not stated),-6%,.,-1%,.,-7%
N=C1S/C(=C\c2ccco2)C(=O)N1c1ccc2c(c1)OCO2,?,19%,?,?,19%
O=C(Nc1ccc(Br)cc1F)c1ccc2c(c1)OCCO2,0%,7.9µM*,?,?,10%
COCc1ccc(CN2CCc3c([nH]c4ccccc34)C2CC(C)C)o1 (configuration not stated),-14%,40%,2%,-11%,?
O=C(CS(=O)(=O)Cc1ccccc1)Nc1nc2c(s1)CCCC2,0%[9.22 µM],31%,1%,15%,-6%
COc1ccc(C(=O)Nc2nnc(SCC(=O)NCc3ccco3)s2)c(OC)c1,-8%,11µM*,?,10µM*,-17%
O=C(O)c1cc(-c2ccc3c(c2)OCO3)nc2ccc(Cl)cc12,?,-33%,?,?,?
Brc1ccc(-c2csc(N/N=C/c3ccco3)n2)cc1,10%,-27%,?,4%,11%
COc1ccccc1CNc1ccnc(-c2ccc(N(C)C)cc2)n1,.,?,.,14µM*,.
O=C1CCCCCN1CP(=O)(O)CN1CCOCC1,.,-4%,2%,-6%,.
Cc1ccc(C(=O)n2c3ccccc3c3ccccc32)cc1,21µM*,33%,10%,3%,?
CCOC(=O)C1CCCN(C(=O)CCCn2nnnc2CN2CCC(C)CC2)C1 (configuration not stated),-13%,9%,0%,-13%,3%
Cc1cnc(NC(=O)c2cc3c(C)nn(-c4ccccc4)c3s2)s1,?,0.89µM*,-7%,1.1µM*,-13%
Cc1ccc(Sc2nc3ccc(C)cn3c(=O)c2/C=N/O)cc1,?,-42%,5%,-4%,16µM*
COc1ccc(NC(=S)Nc2ccc(F)cc2)c(OC)c1,1%,.,.,.,1%
CCOc1ccc(-c2noc(CCC(=O)O)n2)cc1,4.1µM*,0.35µM*,?,1.4µM*,?
Cc1cccc(-n2nnnc2SCC(=O)Nc2ccc(N3CCN(C)CC3)cc2)c1,?,-21%,10%,9%,?
O=C(Cn1cnc2c(NCc3ccccc3)ncnc21)NCc1ccccc1,12µM*,.,?,.,9.2µM*
O=S(=O)(c1ccc2c(c1)C(=NO)c1cc(S(=O)(=O)N3CCCCC3)ccc1-2)N1CCCCC1,12µM*,3.5µM*,?,3.2µM*,2.1µM*
Cn1nc(C(F)(F)F)cc1C(=O)Nc1ccc(Cl)cc1,-127%,24%,-19%,-7%,3%
CN1C[C@@H]2[C@@H]3C(=O)N(Cc4ccccc4)C(=O)[C@@H]3[C@](C)(C1=O)N2C(=O)c1ccc(C(C)(C)C)cc1,2%,.,.,.,-7%

# From PubChem
